Here are results for 5 compounds from PubChem BioAssay (EPA / NIEHS).

“And” between values parts separate entries of the source, which are not always exact repeats. Equal values may be shown once. Some compounds were tested as several samples or in several runs, with calls that do not always agree. The source made the active and inactive calls. Rule for the calls: active = hit-call score of the fitted dose curve at least 0.9, where 1 is the maximum; inactive = score below 0.9.

A short description of assay [1]: ATG_E_Box_CIS: Attagene CIS-FACTORIAL HepG2 Assay for human Enhancer Box (E-box) (AID 2282936). To be noted: HepG2 E-box cis-reporter transcription, actives raise or lower the signal. An outline of the steps: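 Transiently transfected HepG2, endogenous TF-driven reporters, 24 h dosing. Readout: RT-PCR plus capillary electrophoresis of fluorescent reporter fragments. Gain or loss of signal fitted bidirectionally against DMSO baseline.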

Assay [2] can be described thus: ATG_M_61_CIS: Attagene CIS-FACTORIAL HepG2 Assay for M61 Transcription Factor (Internal Marker) (AID 2282937). To be noted: HepG2 Attagene CIS-FACTORIAL M61 internal marker reporter; actives raise or lower the signal. An outline of the steps: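 This endpoint serves as an internal background control within a multiplexed HepG2 cis-reporter panel. Cells are exposed for 24 h; reporter mRNA is amplified, fluorescently labelled and sized by capillary electrophoresis, with DMSO as negative control.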

The nature of assay [3]: ATG_M_19_CIS: Attagene CIS-FACTORIAL HepG2 Assay for M19 Transcription Factor (Internal Marker) (AID 2282939). The following applies: HepG2 Attagene CIS-FACTORIAL M19 internal marker reporter; actives raise or lower the signal. The method, boiled down:
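In this multiplexed cell assay, transiently transfected HepG2 reporter units report endogenous transcription-factor activity; after 24 hours of treatment, labelled reporter cDNA fragments are quantified by capillary electrophoresis and fitted bidirectionally against DMSO.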

A short description of assay [4]: ATG_ERE_CIS: Attagene CIS-FACTORIAL HepG2 Assay for Estrogen Response Element (ERE) (AID 2282940). To be noted: HepG2 ERE cis-reporter, Attagene RNA transcript; actives raise or lower the signal. An outline of the steps:
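Measuring endogenous transcription factor output, the assay doses transfected HepG2 cells for 24 hours and quantifies reporter transcripts by fluorescent RT-PCR and capillary electrophoresis, with DMSO as baseline.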

Assay [5] can be described thus: ATG_Ets_CIS: Attagene CIS-FACTORIAL HepG2 Assay for human Erythroblast Transformation Specific (ETS) (AID 2282941). To be noted: HepG2 ETS cis-reporter transcription; AC50: actives raise or lower the signal unless noted; outcome: actives raise or lower the signal unless noted. The method, boiled down:
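Cis-regulated reporter mRNA induction in HepG2 (transient transfection), 24 h exposure, RT-PCR plus capillary electrophoresis detection; DMSO serves as negative control and baseline.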

Assay [6] is described as follows: ATG_FoxO_CIS: Attagene CIS-FACTORIAL HepG2 Assay for human Forkhead box O (FoxO) (AID 2282943). The following applies: HepG2 Attagene cis-reporter, FoxO element, mRNA; actives raise or lower the signal. The method, boiled down: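 Read-out: fluorescence of 6-FAM-labelled reporter cDNA fragments resolved by capillary electrophoresis. Transiently transfected HepG2 cells were dosed for 24 h; activity fitted in both directions relative to DMSO controls.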

The nature of assay [7]: ATG_GATA_CIS: Attagene CIS-FACTORIAL HepG2 Assay for human GATA Binding Protein (AID 2282944). To be noted: HepG2 GATA cis-element reporter, Attagene multiplex mRNA; actives raise or lower the signal. An outline of the steps: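 Measures endogenous transcription factor-driven reporter mRNA in HepG2 cells transiently carrying cis-regulated constructs. 24 h dosing; RNA via oligo(dT) reverse transcription, PCR, HpaI digestion, capillary electrophoresis; fitted relative to DMSO.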

The nature of assay [8]: ATG_GLI_CIS: Attagene CIS-FACTORIAL HepG2 Assay for human Zinc Finger Protein GLI1 (AID 2282945). To be noted: HepG2, Attagene cis-factorial reporter mRNA, GLI element; actives raise or lower the signal. The method, boiled down: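 Transiently transfected HepG2 cells report endogenous transcription factor activity via cis-element-driven reporter units. After 24 h compound exposure, reporter mRNA was measured by RT-PCR with capillary electrophoresis; bidirectional fitting against DMSO baseline.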

Assay [9] addresses Bile acid receptor (Homo sapiens) (UniProt Q96RI1). Briefly: ATG_IR1_CIS: Attagene CIS-FACTORIAL HepG2 Assay for human Nuclear Receptor Subfamily 1 Group H Member 4 (NR1H4), IR1 submotif (AID 2282946). The following applies: IR1 reporter transcription, actives raise or lower the signal. An outline of the steps:
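Fluorescence of capillary-separated, HpaI-digested RT-PCR reporter products gave IR1-element mRNA induction in HepG2 cells 24 h after dosing. Endogenous transcription factors drove the cis-regulated reporters; activity was fitted bidirectionally against DMSO.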

Assay [10] in a line: ATG_GRE_CIS: Attagene CIS-FACTORIAL HepG2 Assay for human Glucocorticoid Response Elements (GRE) (AID 2282947). To be noted: HepG2 GRE cis-reporter, Attagene multiplex mRNA; AC50: actives raise or lower the signal unless noted; outcome: actives raise or lower the signal unless noted. The method, boiled down:
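Read-out: fluorescent reporter-transcript fragments separated by capillary electrophoresis after RT-PCR. Transiently transfected HepG2 cells carrying cis-element-driven reporter units were dosed for 24 h; gain or loss of signal fitted against DMSO control.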

The nature of assay [11]: ATG_ISRE_CIS: Attagene CIS-FACTORIAL HepG2 Assay for human Interferon Regulatory Factor 1 (IRF1) binding to an Interferon-Stimulated Response Element (ISRE) (AID 2282948). To be noted: HepG2 ISRE cis-reporter (Attagene), mRNA transcription readout; actives raise or lower the signal. An outline of the steps:
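Multiplexed mRNA reporter readout in human liver HepG2 cells: cis-element-driven reporters transfected, compound added for 24 h, transcripts amplified, fluorescently labelled and sized by capillary electrophoresis; curve fitting bidirectional against DMSO.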

Assay [12] can be described thus: ATG_M_32_CIS: Attagene CIS-FACTORIAL HepG2 Assay for M32 Transcription Factor (Internal Marker) (AID 2282949).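 Note: background control marker of the multiplexed CIS panel rather than a real target.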 The following applies: HepG2 Attagene cis-factorial M32 reporter, mRNA; actives raise or lower the signal. The method, boiled down:
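Transient MRTU transfection of HepG2; 24 h compound treatment; TriZol RNA, oligo(dT) RT, reporter PCR, 6-FAM primer extension, HpaI cut, CE. Gain/loss of signal vs DMSO.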

A short description of assay [13]: ATG_M_06_CIS: Attagene CIS-FACTORIAL HepG2 Assay for M06 Transcription Factor (Internal Marker) (AID 2282950). The following applies: HepG2 Attagene CIS-FACTORIAL M06 internal marker reporter; actives raise or lower the signal. The method, boiled down: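 One of many multiplexed endpoints: HepG2 reporter mRNA after 24 h dosing, detected by RT-PCR and capillary electrophoresis fluorescence; gain or loss of signal analysed against DMSO.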

The target of assay [14] is Hypoxia-inducible factor 1-alpha (Homo sapiens) (UniProt Q16665). Briefly: ATG_HIF1a_CIS: Attagene CIS-FACTORIAL HepG2 Assay for human Hypoxia Inducible Factor 1 (HIF1A) (AID 2282951). To be noted: HepG2 Attagene cis-factorial HIF1a reporter transcription; actives raise or lower the signal. An outline of the steps: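 HepG2, transient cis-reporter library, 24 h dosing. RNA → RT (oligo dT) → PCR → 6-FAM primer extension → HpaI → CE. Bidirectional curve fit vs DMSO.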
Hypoxia-inducible factor 1-alpha (Homo sapiens), sequence (Q16665 whole entry, looked up): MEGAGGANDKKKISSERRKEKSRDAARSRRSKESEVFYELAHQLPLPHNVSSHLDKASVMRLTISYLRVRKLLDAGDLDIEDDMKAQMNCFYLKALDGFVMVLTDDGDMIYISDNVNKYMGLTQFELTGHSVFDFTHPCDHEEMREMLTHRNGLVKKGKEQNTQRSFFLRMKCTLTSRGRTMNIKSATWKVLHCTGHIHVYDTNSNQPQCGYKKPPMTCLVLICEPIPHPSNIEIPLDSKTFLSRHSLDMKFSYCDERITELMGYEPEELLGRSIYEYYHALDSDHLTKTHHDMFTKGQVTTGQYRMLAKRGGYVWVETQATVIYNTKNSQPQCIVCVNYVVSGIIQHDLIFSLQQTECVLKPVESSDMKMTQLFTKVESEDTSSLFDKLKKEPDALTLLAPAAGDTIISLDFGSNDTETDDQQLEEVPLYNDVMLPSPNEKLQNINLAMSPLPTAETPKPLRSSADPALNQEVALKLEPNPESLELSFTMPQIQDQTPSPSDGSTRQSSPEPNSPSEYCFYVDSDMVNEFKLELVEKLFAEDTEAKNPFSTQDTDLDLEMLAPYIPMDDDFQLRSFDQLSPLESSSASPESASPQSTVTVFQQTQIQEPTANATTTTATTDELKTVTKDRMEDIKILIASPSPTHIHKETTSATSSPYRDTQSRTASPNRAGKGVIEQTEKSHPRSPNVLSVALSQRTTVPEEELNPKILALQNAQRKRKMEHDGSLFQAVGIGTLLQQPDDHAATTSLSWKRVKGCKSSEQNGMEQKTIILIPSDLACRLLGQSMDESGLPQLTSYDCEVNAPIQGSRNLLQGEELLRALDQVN

Assay [15] has as its target Hepatocyte nuclear factor 6 (Homo sapiens) (UniProt Q9UBC0). The assay is described as follows: ATG_HNF6_CIS: Attagene CIS-FACTORIAL HepG2 Assay for human Hepatocyte Nuclear Factor 6 (HNF6) (AID 2282952). To be noted: HepG2 Attagene cis-factorial HNF6 reporter transcription; actives raise or lower the signal. The method, boiled down:
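Endogenous factor activity read in transiently transfected HepG2 via promoter-regulated reporter transcripts. RNA harvested 24 h post-dosing, reverse-transcribed, PCR-amplified, FAM-labelled, HpaI-digested and resolved by capillary electrophoresis; fitted in both directions against DMSO.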

Assay [16] deals with Heat shock factor protein 1 (Homo sapiens) (UniProt Q00613). The assay is described as follows: ATG_HSE_CIS: Attagene CIS-FACTORIAL HepG2 Assay for human Heat Shock Transcription Factor 1 (HSE) (AID 2282953). To be noted: HepG2 HSE cis-reporter, Attagene RNA transcription; actives raise or lower the signal. The method, boiled down: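 Using HepG2 with transfected cis-driven reporter constructs, compound effects on endogenous factor activity are scored as reporter mRNA change at 24 h. Detection: RT-PCR, HpaI digestion, capillary electrophoresis; bidirectional fitting to DMSO.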
Heat shock factor protein 1 (Homo sapiens), sequence (Q00613 whole entry, looked up): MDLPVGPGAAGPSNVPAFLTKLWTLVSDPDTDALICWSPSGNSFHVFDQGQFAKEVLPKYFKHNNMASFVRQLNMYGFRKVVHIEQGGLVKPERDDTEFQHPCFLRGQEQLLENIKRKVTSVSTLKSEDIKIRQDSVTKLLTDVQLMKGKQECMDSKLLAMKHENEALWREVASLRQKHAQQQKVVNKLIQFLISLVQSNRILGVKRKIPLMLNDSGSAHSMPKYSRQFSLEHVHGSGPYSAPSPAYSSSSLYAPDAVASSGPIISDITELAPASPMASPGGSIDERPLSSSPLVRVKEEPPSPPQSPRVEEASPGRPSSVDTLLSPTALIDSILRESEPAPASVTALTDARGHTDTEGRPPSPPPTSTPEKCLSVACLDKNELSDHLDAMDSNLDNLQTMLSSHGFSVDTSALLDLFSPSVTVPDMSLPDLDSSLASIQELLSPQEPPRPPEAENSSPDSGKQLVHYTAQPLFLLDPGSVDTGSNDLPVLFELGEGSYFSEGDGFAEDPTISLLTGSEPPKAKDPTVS

The nature of assay [17]: ATG_PBREM_CIS: Attagene CIS-FACTORIAL HepG2 Assay for human Phenobarbital-responsive Enhancer Module (PBREM) (AID 2282955). To be noted: HepG2 PBREM cis-reporter, Attagene multiplexed transcription; actives raise or lower the signal. The method, boiled down: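 HepG2, transient MRTU transfection, 24 h dosing; RNA → oligo(dT) RT → PCR → 6-FAM extension → HpaI → CE. Bidirectional fit vs DMSO.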

For assay [18], the target named is Hepatocyte nuclear factor 3-beta (Homo sapiens) (UniProt Q9Y261). The assay is described as follows: ATG_FoxA2_CIS: Attagene CIS-FACTORIAL HepG2 Assay for human Forkhead box A2 (FOXA2) (AID 2282942). To be noted: HepG2 cis-reporter transcription factor activity, 24 h; actives raise or lower the signal. The method, boiled down:
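Cells: HepG2, transient multiplex reporter transfection. Exposure 24 h. Detection: reporter-specific RT-PCR, fluorescent labelling, restriction digest, capillary electrophoresis. Analysis: bidirectional curve fit, DMSO as negative control.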

The nature of assay [19]: ATG_MRE_CIS: Attagene CIS-FACTORIAL HepG2 Assay for human Metal Responsive Element (MRE) (AID 2282954). To be noted: HepG2 MRE cis-reporter transcription, Attagene multiplex; actives raise or lower the signal. An outline of the steps: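 RT-PCR/capillary electrophoresis readout of reporter mRNA, 24 h post-dosing, in HepG2 cells transfected with multiplexed cis-regulated reporter constructs. Gain or loss of signal fitted bidirectionally against DMSO baseline.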

Bile acid receptor (Homo sapiens), sequence (Q96RI1 whole entry, looked up): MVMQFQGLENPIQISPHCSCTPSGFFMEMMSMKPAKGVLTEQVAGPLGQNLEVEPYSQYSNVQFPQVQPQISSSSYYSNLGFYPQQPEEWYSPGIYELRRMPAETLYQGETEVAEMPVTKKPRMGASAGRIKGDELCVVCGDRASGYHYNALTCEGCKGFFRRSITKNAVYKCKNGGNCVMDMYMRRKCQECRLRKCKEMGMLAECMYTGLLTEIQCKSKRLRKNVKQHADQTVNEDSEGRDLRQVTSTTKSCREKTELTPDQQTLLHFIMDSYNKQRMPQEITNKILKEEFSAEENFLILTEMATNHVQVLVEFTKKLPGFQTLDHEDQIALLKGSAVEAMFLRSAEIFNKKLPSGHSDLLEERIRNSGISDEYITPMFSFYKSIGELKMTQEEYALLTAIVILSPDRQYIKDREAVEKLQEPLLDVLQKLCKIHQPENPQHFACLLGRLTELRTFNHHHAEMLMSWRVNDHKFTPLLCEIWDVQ
Hepatocyte nuclear factor 6 (Homo sapiens), sequence (Q9UBC0 whole entry, looked up): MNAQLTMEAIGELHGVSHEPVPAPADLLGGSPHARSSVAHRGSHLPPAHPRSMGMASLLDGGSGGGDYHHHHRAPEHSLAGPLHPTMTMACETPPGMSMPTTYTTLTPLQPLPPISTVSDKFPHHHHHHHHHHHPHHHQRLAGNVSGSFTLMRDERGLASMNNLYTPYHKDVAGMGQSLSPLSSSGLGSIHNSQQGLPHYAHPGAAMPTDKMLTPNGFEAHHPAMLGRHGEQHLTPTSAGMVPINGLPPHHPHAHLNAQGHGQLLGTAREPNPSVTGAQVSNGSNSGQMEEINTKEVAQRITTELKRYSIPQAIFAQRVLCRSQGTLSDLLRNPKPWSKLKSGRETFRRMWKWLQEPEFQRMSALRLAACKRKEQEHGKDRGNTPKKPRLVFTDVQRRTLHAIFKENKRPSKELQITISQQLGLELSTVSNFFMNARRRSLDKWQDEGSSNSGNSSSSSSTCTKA
Hepatocyte nuclear factor 3-beta (Homo sapiens), sequence (Q9Y261 whole entry, looked up): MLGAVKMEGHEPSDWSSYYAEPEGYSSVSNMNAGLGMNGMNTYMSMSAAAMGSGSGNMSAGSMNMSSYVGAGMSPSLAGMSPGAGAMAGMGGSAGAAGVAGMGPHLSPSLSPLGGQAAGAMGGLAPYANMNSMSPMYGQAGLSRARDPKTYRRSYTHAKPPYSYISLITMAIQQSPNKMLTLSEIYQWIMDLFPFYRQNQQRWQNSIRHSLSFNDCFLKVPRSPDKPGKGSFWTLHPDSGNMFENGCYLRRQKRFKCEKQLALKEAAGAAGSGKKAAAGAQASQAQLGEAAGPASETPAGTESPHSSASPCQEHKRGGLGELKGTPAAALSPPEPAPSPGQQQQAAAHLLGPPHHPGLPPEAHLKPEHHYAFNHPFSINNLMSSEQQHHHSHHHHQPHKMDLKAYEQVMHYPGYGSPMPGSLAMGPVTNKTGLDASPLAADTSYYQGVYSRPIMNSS

On to `CCCCc1ccc2ccccc2c1S(=O)(=O)O`, for which the outcome in assay [1], in assay [2], in assay [3], in [4], in assay [5] and in assay [6] was inactive. In addition, the outcome in assay [7], in assay [8], in assay [9], in assay [10], in assay [11] and in assay [12] was inactive. For the same compound, the result in [13], in assay [14], in assay [15], in [16] and in assay [17] was inactive.

For the compound `CCCCCC(C)OC(=O)COc1ccc(Cl)c2cccnc12` (centres undefined), the outcome in assay [1], in assay [2], in assay [3], in assay [4], in [5] and in [18] was inactive. In addition, the result in [6], in assay [7], in assay [8], in assay [9], in assay [10] and in assay [11] was inactive. The outcome in assay [12], in assay [13], in assay [14], in assay [15], in assay [16] and in assay [19] was inactive. Besides, the result in assay [17] was inactive.

As to `CC(C)(C)C1CCCCC1O` (centres undefined), the outcome in [1], in assay [2], in [3], in [4], in assay [5] and in assay [18] was inactive. For the same compound, the compound was classed as inactive in assay [6], in [7], in [8], in [9], in assay [10] and in [12]. In addition, the compound was called inactive in [13], in assay [14], in assay [15], in assay [16], in assay [19] and in assay [17].

For the compound `O=C1C=CC(=O)N1c1cccc(N2C(=O)C=CC2=O)c1`, the outcome in assay [1], in assay [2], in [3], in assay [4], in [5] and in assay [6] was inactive. Further, the result in [7], in [8], in assay [9], in [10], in assay [12] and in assay [13] was inactive. Also, the outcome in [14], in assay [15], in assay [16], in assay [19] and in assay [17] was inactive.

Take `CC(C)(C)c1ccc(O)c(O)c1`: the outcome in assay [1], in [2], in assay [3], in assay [5], in [18] and in assay [6] was inactive. Besides, the call in [7], in assay [9], in assay [10], in assay [11], in assay [12] and in assay [13] was inactive. Besides, the outcome in [14], in [15] and in assay [17] was inactive. The AC50 was 45 µM (active) and 59 µM (active) and 37.3 µM (active) in [9]; 26.1 µM (active) and 25.9 µM (active) and 25.5 µM (active) in assay [14]; 133 µM (active) [middle of 5 runs] in [16].
